The supplement of paper PMC10849652
Targets with a hit are over-represented here; the source holds about 8,800 in all. About 0.5% of all pairs of compound and target were hits. Unmarked numbers belong to inactive results.

Columns and labels:
Assay in all cases: log2 fold change, soluble protein after heating vs DMSO (PISA); higher = thermal stabilisation; K562 lysate, 10 uM; active = over 0.2 and 3.5 SD of the protein, either way, in both replicates (recomputed)
[1] = compound: CS(=O)(=O)CCNCc1ccc(-c2ccc3ncnc(Nc4ccc(OCc5cccc(F)c5)c(Cl)c4)c3c2)o1 [lapatinib]
Summary of the method: (§1)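 To prepare the extract, K562 pellets were dounce-homogenised in PBS pH 7.4 with 1 mM MgCl2, giving crude material at 1 mg/mL protein. This was treated with 10 μM compound for 30 min, then heated in aliquots for 3 min over 48°C-58°C before pooling and addition of NP-40 to 0.5% at 4°C. Centrifugation at 21,000xg for 90 min left soluble protein in the supernatant, which TMTpro 16plex LC-MS/MS quantified with equalised channel sums. Results are log-two fold changes in thermal stability compared with solvent controls, from duplicates.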

[2] = compound: CS(=O)(=O)N1CCN(Cc2cc3nc(-c4cccc5[nH]ncc45)nc(N4CCOCC4)c3s2)CC1 [pictilisib]
Summary of the method: as §1

[3] = compound: C[C@@H](Oc1cc(-c2cnn(C3CCNCC3)c2)cnc1N)c1c(Cl)ccc(F)c1Cl [crizotinib]
Summary of the method: as §1

[4] = compound: C[C@H](C1=CC=C(C=C1)C(=O)NC2=C3C=CNC3=NC=C2)N
Summary of the method: as §1

[5] = compound: C[C@H](Nc1ncnc2nc[nH]c12)c1cc2cccc(Cl)c2c(=O)n1-c1ccccc1 [duvelisib]
Summary of the method: as §1

[6] = compound: Cc1cc(Nc2cc(CN3CCOCC3)c3nc(C)c(Cc4ccc(Cl)cc4F)n3n2)n[nH]1 [gandotinib]
Summary of the method: as §1

[7] = compound: Cc1cc(Nc2cc(N3CCN(C)CC3)nc(Sc3ccc(NC(=O)C4CC4)cc3)n2)n[nH]1 [tozasertib]
Summary of the method: as §1

[8] = compound: Cc1ccc(-n2nc(C(C)(C)C)cc2NC(=O)Nc2ccc(OCCN3CCOCC3)c3ccccc23)cc1 [doramapimod]
Summary of the method: as §1

[9] = compound: Cc1ccc(NC(=O)c2ccc(CN3CC[C@H](N(C)C)C3)c(C(F)(F)F)c2)cc1Nc1nccc(-c2cncnc2)n1 [bafetinib]
Summary of the method: as §1

[10] = compound: Cc1cccc(CC(=O)N2CCc3c2ccc(-c2cn(C)c4ncnc(N)c24)c3F)n1
Summary of the method: as §1

Chain of UniProt Q9BTD8 (Q9BTD8 whole entry, looked up): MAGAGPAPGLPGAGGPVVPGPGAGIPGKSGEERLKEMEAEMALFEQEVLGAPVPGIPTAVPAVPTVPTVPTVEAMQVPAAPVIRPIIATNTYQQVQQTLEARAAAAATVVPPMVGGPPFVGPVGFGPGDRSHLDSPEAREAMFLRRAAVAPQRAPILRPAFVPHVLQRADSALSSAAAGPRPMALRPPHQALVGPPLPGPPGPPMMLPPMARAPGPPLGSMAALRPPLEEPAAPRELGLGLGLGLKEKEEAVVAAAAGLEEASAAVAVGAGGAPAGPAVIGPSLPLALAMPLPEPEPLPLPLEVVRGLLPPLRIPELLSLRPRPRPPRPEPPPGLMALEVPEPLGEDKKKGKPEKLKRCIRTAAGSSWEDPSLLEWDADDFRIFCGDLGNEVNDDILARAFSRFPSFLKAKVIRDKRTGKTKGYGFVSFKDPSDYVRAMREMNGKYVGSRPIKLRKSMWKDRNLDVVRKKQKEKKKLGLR
Chain of UniProt Q99708 (Q99708 whole entry, looked up): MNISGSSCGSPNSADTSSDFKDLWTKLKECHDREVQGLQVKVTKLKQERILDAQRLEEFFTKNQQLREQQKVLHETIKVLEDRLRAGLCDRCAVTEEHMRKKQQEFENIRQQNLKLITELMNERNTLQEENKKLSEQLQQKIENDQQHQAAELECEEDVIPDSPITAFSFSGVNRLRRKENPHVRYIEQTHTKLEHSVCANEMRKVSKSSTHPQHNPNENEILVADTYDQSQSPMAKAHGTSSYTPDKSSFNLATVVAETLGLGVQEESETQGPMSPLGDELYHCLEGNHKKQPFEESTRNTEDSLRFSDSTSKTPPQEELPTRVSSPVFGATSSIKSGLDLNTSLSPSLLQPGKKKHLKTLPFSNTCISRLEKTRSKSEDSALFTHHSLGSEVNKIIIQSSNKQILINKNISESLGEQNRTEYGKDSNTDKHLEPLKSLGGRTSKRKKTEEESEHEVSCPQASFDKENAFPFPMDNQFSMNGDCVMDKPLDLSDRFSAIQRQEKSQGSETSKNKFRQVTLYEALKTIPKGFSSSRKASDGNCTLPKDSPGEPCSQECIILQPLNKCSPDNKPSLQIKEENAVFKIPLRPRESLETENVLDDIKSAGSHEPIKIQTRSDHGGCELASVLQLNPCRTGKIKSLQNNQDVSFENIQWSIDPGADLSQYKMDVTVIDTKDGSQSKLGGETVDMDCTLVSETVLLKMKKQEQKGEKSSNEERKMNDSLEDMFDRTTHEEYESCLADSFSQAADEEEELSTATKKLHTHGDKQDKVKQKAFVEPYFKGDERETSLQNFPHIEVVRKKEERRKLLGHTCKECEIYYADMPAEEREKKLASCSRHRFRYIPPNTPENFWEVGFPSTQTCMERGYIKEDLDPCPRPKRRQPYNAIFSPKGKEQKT
Chain of UniProt P53611 (P53611 whole entry, looked up): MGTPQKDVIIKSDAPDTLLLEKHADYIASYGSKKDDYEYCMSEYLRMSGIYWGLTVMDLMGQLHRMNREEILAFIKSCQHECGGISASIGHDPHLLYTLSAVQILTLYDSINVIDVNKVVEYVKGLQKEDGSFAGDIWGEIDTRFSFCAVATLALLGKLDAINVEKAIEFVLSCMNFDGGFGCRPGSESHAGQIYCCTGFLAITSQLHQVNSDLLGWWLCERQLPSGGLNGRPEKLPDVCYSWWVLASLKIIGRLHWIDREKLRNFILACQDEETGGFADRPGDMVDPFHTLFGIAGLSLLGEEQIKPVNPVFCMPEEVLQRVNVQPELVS
Chain of UniProt Q9HBH5 (Q9HBH5 whole entry, looked up): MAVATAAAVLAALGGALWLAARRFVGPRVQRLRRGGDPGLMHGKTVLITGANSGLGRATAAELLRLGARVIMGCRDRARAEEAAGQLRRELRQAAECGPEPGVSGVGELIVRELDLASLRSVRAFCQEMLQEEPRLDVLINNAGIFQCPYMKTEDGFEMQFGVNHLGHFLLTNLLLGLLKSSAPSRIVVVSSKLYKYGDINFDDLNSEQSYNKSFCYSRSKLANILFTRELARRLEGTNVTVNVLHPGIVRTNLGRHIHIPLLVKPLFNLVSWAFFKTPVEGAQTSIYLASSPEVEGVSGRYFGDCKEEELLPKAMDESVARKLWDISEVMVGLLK
Chain of UniProt P23443 (P23443 whole entry, looked up): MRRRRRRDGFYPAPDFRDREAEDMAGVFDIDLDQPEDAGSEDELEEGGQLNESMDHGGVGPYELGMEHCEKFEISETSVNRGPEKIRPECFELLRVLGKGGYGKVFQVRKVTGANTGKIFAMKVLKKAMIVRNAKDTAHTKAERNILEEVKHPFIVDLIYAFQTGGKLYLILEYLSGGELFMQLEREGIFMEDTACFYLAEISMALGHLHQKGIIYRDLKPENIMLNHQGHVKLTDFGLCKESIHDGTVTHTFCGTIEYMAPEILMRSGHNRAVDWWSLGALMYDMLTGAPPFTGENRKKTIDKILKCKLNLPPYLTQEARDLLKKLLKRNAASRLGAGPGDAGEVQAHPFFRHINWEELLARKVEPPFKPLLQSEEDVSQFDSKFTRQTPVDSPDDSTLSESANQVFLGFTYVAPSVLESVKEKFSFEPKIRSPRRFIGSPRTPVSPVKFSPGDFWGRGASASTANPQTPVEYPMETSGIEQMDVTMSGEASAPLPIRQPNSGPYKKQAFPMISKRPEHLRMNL
Chain of UniProt Q14644 (Q14644 whole entry, looked up): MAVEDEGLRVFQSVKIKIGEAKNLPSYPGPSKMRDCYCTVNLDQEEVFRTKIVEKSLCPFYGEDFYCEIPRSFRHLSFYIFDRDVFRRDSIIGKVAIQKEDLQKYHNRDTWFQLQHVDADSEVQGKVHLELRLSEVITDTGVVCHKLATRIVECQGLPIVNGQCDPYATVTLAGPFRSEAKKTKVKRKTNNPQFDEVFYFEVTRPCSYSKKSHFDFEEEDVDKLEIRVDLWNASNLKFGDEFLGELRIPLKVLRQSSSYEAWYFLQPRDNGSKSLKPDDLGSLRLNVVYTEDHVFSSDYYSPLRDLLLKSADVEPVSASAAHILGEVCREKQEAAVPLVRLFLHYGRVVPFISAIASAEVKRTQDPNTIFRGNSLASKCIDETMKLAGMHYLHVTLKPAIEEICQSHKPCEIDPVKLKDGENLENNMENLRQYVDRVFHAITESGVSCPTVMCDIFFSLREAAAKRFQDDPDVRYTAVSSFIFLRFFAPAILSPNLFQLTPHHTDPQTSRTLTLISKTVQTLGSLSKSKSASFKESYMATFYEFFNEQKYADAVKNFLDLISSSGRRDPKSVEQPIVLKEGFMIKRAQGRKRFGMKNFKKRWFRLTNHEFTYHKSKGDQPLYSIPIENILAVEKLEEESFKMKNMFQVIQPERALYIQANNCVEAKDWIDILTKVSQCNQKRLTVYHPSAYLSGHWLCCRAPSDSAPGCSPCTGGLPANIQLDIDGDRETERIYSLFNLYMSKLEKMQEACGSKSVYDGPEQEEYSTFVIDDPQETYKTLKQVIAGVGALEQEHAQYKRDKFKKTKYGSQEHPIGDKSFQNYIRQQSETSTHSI
Chain of UniProt Q8WZA2 (Q8WZA2 whole entry, looked up): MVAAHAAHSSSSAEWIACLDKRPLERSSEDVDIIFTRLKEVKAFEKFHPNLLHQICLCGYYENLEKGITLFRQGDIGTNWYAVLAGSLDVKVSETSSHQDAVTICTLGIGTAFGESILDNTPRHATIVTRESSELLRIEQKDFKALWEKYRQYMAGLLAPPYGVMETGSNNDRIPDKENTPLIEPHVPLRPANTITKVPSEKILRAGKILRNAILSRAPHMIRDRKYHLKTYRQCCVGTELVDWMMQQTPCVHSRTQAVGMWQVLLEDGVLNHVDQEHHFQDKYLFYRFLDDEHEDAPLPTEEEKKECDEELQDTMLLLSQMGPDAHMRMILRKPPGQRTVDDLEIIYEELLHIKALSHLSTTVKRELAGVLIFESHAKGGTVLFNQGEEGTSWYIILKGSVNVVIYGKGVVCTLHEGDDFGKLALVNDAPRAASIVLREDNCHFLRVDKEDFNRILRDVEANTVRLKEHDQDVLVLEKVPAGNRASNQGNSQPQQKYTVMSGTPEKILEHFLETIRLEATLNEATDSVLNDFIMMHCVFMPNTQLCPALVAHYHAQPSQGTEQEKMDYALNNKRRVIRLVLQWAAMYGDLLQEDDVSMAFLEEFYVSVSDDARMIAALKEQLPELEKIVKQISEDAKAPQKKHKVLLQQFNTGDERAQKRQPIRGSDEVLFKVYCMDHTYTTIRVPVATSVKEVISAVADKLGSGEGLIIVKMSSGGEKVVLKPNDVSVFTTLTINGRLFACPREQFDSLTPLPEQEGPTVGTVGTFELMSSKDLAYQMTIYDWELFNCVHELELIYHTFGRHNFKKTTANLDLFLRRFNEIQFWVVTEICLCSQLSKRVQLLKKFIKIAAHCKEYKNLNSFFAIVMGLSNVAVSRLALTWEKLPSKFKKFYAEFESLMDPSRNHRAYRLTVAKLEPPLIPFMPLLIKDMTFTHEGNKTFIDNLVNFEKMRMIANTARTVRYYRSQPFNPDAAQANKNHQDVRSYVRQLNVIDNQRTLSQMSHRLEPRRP
Chain of UniProt Q9H0U4 (Q9H0U4 whole entry, looked up): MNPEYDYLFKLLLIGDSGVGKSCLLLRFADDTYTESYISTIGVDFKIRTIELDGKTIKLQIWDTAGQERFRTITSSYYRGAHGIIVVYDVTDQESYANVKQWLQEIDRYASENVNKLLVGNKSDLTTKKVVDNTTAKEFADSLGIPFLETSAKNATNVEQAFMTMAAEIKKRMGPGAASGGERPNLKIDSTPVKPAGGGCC
Chain of UniProt Q7Z6M1 (Q7Z6M1 whole entry, looked up): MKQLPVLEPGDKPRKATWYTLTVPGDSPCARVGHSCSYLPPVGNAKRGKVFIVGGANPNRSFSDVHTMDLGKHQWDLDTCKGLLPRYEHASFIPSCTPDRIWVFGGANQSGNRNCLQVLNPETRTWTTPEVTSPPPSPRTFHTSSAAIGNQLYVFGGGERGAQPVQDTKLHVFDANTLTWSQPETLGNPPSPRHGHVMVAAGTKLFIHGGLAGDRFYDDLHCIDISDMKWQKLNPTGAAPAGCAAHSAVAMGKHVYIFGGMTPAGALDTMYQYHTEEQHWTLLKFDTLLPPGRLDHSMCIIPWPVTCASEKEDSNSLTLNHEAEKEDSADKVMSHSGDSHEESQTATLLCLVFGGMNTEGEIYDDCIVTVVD

Target | log2 fold change [1] | log2 fold change [2] | log2 fold change [3] | log2 fold change [4] | log2 fold change [5] | log2 fold change [6] | log2 fold change [7] | log2 fold change [8] | log2 fold change [9] | log2 fold change [10]
RAB3IL1 (UniProt E9PK89) | -0.025 | 0.063 | 0.039 | 0.045 | -0.036 | 0.006 | 0.059 | -0.117 | -0.094 | 0.057
SERPINI1 (UniProt Q99574) | 0.034 | -0.061 | 0.001 | 0.036 | 0.007 | 0.055 | 0.014 | -0.042 | -0.065 | 0.04
RPN2 (UniProt P04844) | -0.048 | -0.006 | -0.004 | -0.074 | -0.003 | 0.039 | -0.003 | 0 | -0.032 | 0.06
RPS6KB1 (UniProt P23443) | 0.009 | 0.075 | 0.16 | -0.104 | 0.001 | 0.051 | 0.022 | -0.05 | 0.006 | 0.177
SCCPDH (UniProt Q8NBX0) | 0.108 | 0.006 | 0.394 | -0.179 | 0.195 | 0.869 (active) | -0.052 | -0.102 | -0.015 | 0.034
RNF17 (UniProt Q9BXT8) | -0.02 | 0.031 | 0.105 | 0.08 | -0.071 | 0.028 | 0.119 | 0.006 | -0.285 | -0.257
RNF213, A0A0A0MTC1 | -0.012 | -0.014 | -0.064 | -0.043 | 0.008 | -0.123 | 0.043 | 0.033 | -0.066 | 0.052
RNPS1 (UniProt Q15287) | 0.025 | 0.044 | 0.254 (active) | -0.02 | 0.038 | 0 | 0.042 | -0.057 | -0.009 | -0.001
RAPGEF2, A0A2R8YGD3 | -0.014 | 0.015 | 0.024 | -0.431 (active) | 0.018 | 0.038 | 0.014 | -0.039 | -0.171 | 0.266
RBBP8 isoform 2 (UniProt Q99708) | -0.042 | 0.069 | -0.085 | 0.065 | 0.032 | -0.013 | 0.177 | 0.024 | -0.079 | 0.007
RPAP1 (UniProt Q9BWH6) | -0.012 | -0.027 | -0.026 | -0.026 | 0.021 | -0.002 | 0.018 | 0.001 | -0.041 | 0
RAB1B (UniProt Q9H0U4) | 0.021 | 0.053 | 0.031 | -0.35 (active) | 0.033 | 0.156 | 0.011 | -0.052 | -0.038 | 0.242 (active)
RETSAT (UniProt Q6NUM9) | 0.056 | -0.048 | -0.329 | -0.159 | 0.039 | 0.167 | -0.024 | 0.006 | -0.097 | 0.391
RCOR3 isoform 3 (UniProt Q9P2K3) | 0.016 | 0.023 | 0.011 | 0.014 | -0.029 | -0.024 | 0.009 | -0.048 | -0.035 | 0.004
SBF1 isoform 4 (UniProt O95248) | -0.029 | -0.075 | 0.088 | 0.07 | -0.039 | -0.066 | 0 | -0.004 | -0.061 | 0.006
RAB3IL1 (UniProt Q8TBN0) | -0.002 | -0.034 | -0.023 | 0 | -0.003 | -0.014 | -0.004 | -0.012 | 0.006 | -0.02
SAR1A (UniProt Q9NR31) | 0.101 | 0.191 | -0.056 | 0.033 | 0.002 | 0.341 | 0.027 | 0.504 (active) | -0.022 | 0.156
SEC16A isoform 5 (UniProt O15027) | -0.019 | -0.044 | 0.018 | -0.039 | -0.013 | -0.014 | -0.001 | -0.002 | 0.031 | 0.029
RBM42 (UniProt Q9BTD8) | 0.05 | 0.049 | 0.01 | 0.026 | -0.032 | 0.04 | -0.001 | 0.216 (active) | 0.083 | -0.01
RMC1 (UniProt Q96DM3) | -0.036 | -0.011 | -0.013 | -0.029 | 0.024 | -0.051 | -0.056 | 0.012 | -0.062 | 0.035
RAF1 isoform 2 (UniProt P04049) | 0.077 | 0.014 | -0.047 | 0.046 | -0.014 | -0.118 | 0.025 | 0.025 | -0.004 | -0.016
RABEPK (UniProt Q7Z6M1) | 0.003 | -0.016 | -0.008 | -0.069 | 0.018 | 0.007 | -0.033 | 0.005 | 0.024 | 0.04
RASA3 (UniProt Q14644) | 0.08 | -0.044 | -0.061 | -0.049 | 0.103 | -0.026 | -0.017 | -0.005 | -0.198 | 0.005
RPTOR (UniProt Q8N122) | -0.001 | -0.024 | -0.056 | -0.044 | -0.024 | -0.097 | 0.019 | 0.025 | -0.057 | 0.009
RDH14 (UniProt Q9HBH5) | 0.082 | -0.028 | 0.009 | -0.191 | 0.002 | 0.176 | 0.043 | 0 | -0.005 | 0.198
RELN (UniProt P78509) | 0.047 | 0.047 | -0.022 | -0.104 | 0.002 | 0.057 | -0.002 | -0.044 | -0.042 | 0.08
RAPGEF4 (UniProt Q8WZA2) | -0.061 | 0.047 | -0.24 | -0.804 (active) | 0.104 | 0.38 | -0.088 | -0.041 | -0.212 | 0.543
RCOR1 (UniProt Q9UKL0) | -0.056 | -0.069 | 0.048 | -0.083 | -0.004 | -0.009 | 0.019 | -0.061 | -0.056 | 0.041
RABGGTB (UniProt P53611) | -0.02 | 0.006 | -0.031 | 0.135 | 0.043 | -0.051 | -0.023 | 0.016 | -0.087 | 0.028
RRM1 (UniProt P23921) | 0.003 | 0.01 | -0.025 | -0.004 | -0.052 | -0.028 | -0.036 | -0.017 | -0.018 | 0.001
